Records with an inconclusive call do not appear. A number with no mark means an inactive call. Active and inactive are the calls of the source. The call rests on the fitted dose curve; in most records, active means well fitted inhibition curve with a large enough effect; inconclusive means small, poorly fitted or top-dose-only effect; inactive means no such curve, though single readings can be large or run the other way.
Assay: qHTS Screen of the MIPE 4.0 Collection Against Ewings Sarcoma (TC71) (AID 1259253); further: nearly all actives have a fitted effect of over 40% in size;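 on viability (% of DMSO): 100% = DMSO-treated cells and 0% = medium-only wells without cells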
Conditions: TC71 Ewing sarcoma viability, CellTiter-Glo, 48 h; series mostly up to 45.8 µM; viability (% of DMSO): at the top concentration
Source text: There is a large unmet medical need for treatments for Ewing sarcoma, a pediatric sarcoma. We sought to identify compounds that inhibited Ewing sarcoma cells in vitro with the goal to then test promising drugs in two drug combinations in vitro to look for synergistic drug combinations. Promising combinations would then proceed to additional validation, including in vivo testing.
Using the NCATS developed oncology compound library called the Mechanism of Interrogation Plate (MIPE), four Ewing sarcoma cell lines were evaluated (TC32, TC71, RDES, EW8). Compounds, in a 12-point titration series, were incubated with cells for 48 hours and the read out was cell viability (CellTiter-Glo from Promega). These initial experiments were used to select appropriate concentrations of each single agent for subsequent two-drug matrix combinations such that the concentrations in the matrices would span both activity and non-activity.
Cells, in the log phase of growth, were seeded in 5 uL of RPMI plus 5% FBS, […] L-glutamine, 100 U/ml penicillin and 100 ug/ml streptomycin into 1536-well solid-bottom white tissue culture treated Greiner Bio One Plates (789173-F) using a MultiDrop Combi (Thermofisher Scientific) dispenser and a small sterile cassette. One column was media alone to be used as a :"no cells" control. The plates were then covered with sterilized stainless steel gasketed lids from Kalypsys. After allowing cells to attach for 4 hours, 23 nL of test compound or control (negative control DMSO and positive control 9.2 uM Bortezomib-final) were added from a 1536-well polypropylene compound source plate to each well using a 1536 head pin tool from Kalypsys. Cells were then incubated for 48 hours at 37C, 95% relative humidity and 5% CO2. After 48 hours, plates were removed from the incubator and 3 uL of CellTiter-Glo (Promega) was added using an Aurora Flying Reagent Dispenser Bioraptor. Plates were incubated at room temperature for 10 minutes prior to reading the luminescence on the Viewlux (PerkinElmer). The relative luciferase units are used to calculate the percent activity using the activity of DMSO in the cells and no cells columns for normalization of no inhibition and full inhibition respectively.
Potency means the concentration at half of the fitted maximal effect.

Compound	Potency	viability (% of DMSO)
OCc1ccc(-c2nn(Cc3ccccc3)c3ccccc23)o1	14.8 µM (active)	–
S=P(N1CC1)(N1CC1)N1CC1	16.6 µM (active)	–
CCn1cc(C(=O)O)c(=O)c2cc(F)c(N3CCNCC3)cc21	–	149%
Cc1ncc([N+](=O)[O-])n1CCO	–	124%
CO[C@@]12[C@H](COC(N)=O)C3=C(C(=O)C(C)=C(N)C3=O)N1C[C@@H]1N[C@@H]12	0.0418 µM (active)	–
COC(c1ccccc1)(c1ccccc1)[C@H](Oc1nc(C)cc(C)n1)C(=O)O	–	117%
CO[C@@H]1[C@@H](OC(N)=O)[C@@H](O)[C@H](Oc2ccc3c(O)c(NC(=O)c4ccc(O)c(CC=C(C)C)c4)c(=O)oc3c2C)OC1(C)C	4.69 µM (active)	–
Cc1nnc(C(=O)NC(C)(C)c2nc(C(=O)NCc3ccc(F)cc3)c(O)c(=O)n2C)o1	–	112%
CC(=O)[C@H]1CC[C@H]2[C@@H]3CCC4=CC(=O)CC[C@]4(C)[C@H]3CC[C@]12C	3.32 µM (active)	–
CCCN[C@H]1CCc2nc(N)sc2C1	–	117%
O=C(O)CSCC(=O)NC1CCSC1=O (stereo not given)	–	133%
O=C(O)c1cccnc1	–	107%
CNCC[C@H](Oc1cccc2ccccc12)c1cccs1	2.64 µM (active)	–
CCCCc1oc2ccc(NS(C)(=O)=O)cc2c1C(=O)c1ccc(OCCCN(CCCC)CCCC)cc1	20.9 µM (active)	–
O=NN(CCCl)C(=O)NC1CCCCC1	–	147%
CCCc1cc(C(N)=S)ccn1	–	131%
O[C@@H](CNC[C@H](O)[C@H]1CCc2cc(F)ccc2O1)[C@@H]1CCc2cc(F)ccc2O1	20.9 µM (active)	–
COc1cccc(N(C)C(=S)Oc2ccc3c(c2)CCCC3)n1	–	99.2%
Clc1ccccc1CN1CCc2sccc2C1	–	111%
NNC(=O)c1ccncc1	–	126%

Compound	Potency	viability (% of DMSO)
CC(C)OC(=O)OCOP(=O)(CO[C@H](C)Cn1cnc2c(N)ncnc21)OCOC(=O)OC(C)C	18.7 µM (active)	–
CN(C)c1ccc(C(=C2C=CC(=[N+](C)C)C=C2)c2ccc(N(C)C)cc2)cc1	0.296 µM (active)	–
Cc1cc(NS(=O)(=O)c2ccc(N)cc2)no1	–	121%
CN(C)CCc1c[nH]c2ccc(CS(=O)(=O)N3CCCC3)cc12	–	119%
COC(=O)Nc1nc2ccc(S(=O)c3ccccc3)cc2[nH]1 (stereo not given)	18.7 µM (active)	–
CC(C)C1CCC(C(=O)N[C@H](Cc2ccccc2)C(=O)O)CC1 (stereo not given in full)	–	108%
Oc1c(Cl)cc(Cl)c2cccnc12	10.5 µM (active)	–
COc1cc2ncnc(Nc3cccc(Cl)c3)c2cc1OC	4.18 µM (active)	–
CC[C@H](C)C(=O)O[C@H]1C[C@@H](C)C=C2C=C[C@H](C)[C@H](CC[C@@H]3C[C@@H](O)CC(=O)O3)[C@H]21	14.8 µM (active)	–
COc1cc(NS(=O)(=O)c2ccc(N)cc2)nc(OC)n1	–	131%
CCOC(=O)c1ccc(OC(=O)CCCCCN=C(N)N)cc1	–	133%
CN1CCCC(n2nc(Cc3ccc(Cl)cc3)c3ccccc3c2=O)CC1 (stereo not given)	2.64 µM (active)	–
CNS(=O)(=O)CCc1ccc2[nH]cc(C3CCN(C)CC3)c2c1	0.235 µM (active)	–
CC(C)NCC(O)c1ccc(NS(C)(=O)=O)cc1 (stereo not given)	16.6 µM (active)	–
O=c1oc2c(O)c(O)cc3c(=O)oc4c(O)c(O)cc1c4c23	–	130%
Nc1nc(N)c2nc(CNc3ccc(C(=O)NC(CCC(=O)O)C(=O)O)cc3)cnc2n1 (stereo not given)	0.0132 µM (active)	–
Nc1nc(F)nc2c1ncn2[C@@H]1O[C@H](CO)[C@@H](O)[C@@H]1O	0.372 µM (active)	–
CCN(CC)CC#CCOC(=O)C(O)(c1ccccc1)C1CCCCC1 (stereo not given)	–	89.7%
CCC(C)(C)c1ccc(CC(C)CN2C[C@@H](C)O[C@@H](C)C2)cc1 (stereo not given in full)	–	100%
N[C@@H](Cc1ccc(O)c(O)c1)C(=O)O	–	130%

Source: PubChem BioAssay (NCATS)
